Assay results reported in ChEMBL document CHEMBL3988442, “University of Dundee, Small-Polar-MMV Screening Library” (2021).
In all, about 38,000 compounds went through this assay and about 1,200 (3.2%) showed an effect of 50% or more. The median lay at about -58%. Shown is part of a subset that was picked to be rich in strong results.

Each molecule was assayed on Plasmodium falciparum (assay: Calibr Malaria Delayed Death Assay SOP). Conditions: concentration 4.99e-06 (unit not given; other assays of the set use mol/L).
Assay type: functional, organism-based
Parameters: scale not given: in the data most compounds retested in dose-response had high values
With CNS(=O)(=O)c1cccc(C(C)NCc2ccncc2)c1 (stereo not drawn) the “Percent Effect” value was -55.25%. For CS(=O)(=O)NC1CCN(CCc2ccccc2)CC1, the “Percent Effect” value was -29.4%. For CC(C)NC(=O)CN1CCN(CC2CCOc3ccccc3C2)CC1 (stereo not drawn), the “Percent Effect” value was -22.48%. CC(NCC1CCN(CCO)CC1)c1cccnc1 (stereo not drawn) was tested, and the “Percent Effect” value was -40.75%. With CCCNc1cc(C(=O)N2CCOCC2)nc(C)n1 the “Percent Effect” value was -41.3%. For COc1ccc(F)c(CN2CCCC(O)(CNCC(C)(C)C)C2=O)c1 (stereo not drawn), the “Percent Effect” value was 48.73%. CC(C)(C)n1cc(C2=CCN(CCc3ccccc3)CC2)cn1 was tested, and the “Percent Effect” value was 67.25%. For CC(C)[C@H]1CN(c2ccncc2)C[C@@H]1NS(=O)(=O)N(C)C, the “Percent Effect” value was -51.73%. In the case of CC1=NOC(C(=O)N(C)CCCn2nc(C)cc2C)C1 (stereo not drawn), the “Percent Effect” value is reported as -92.45%. With COCCn1ccnc1C1CCCN(c2ncnc3c2CCC3)C1 (stereo not drawn) the “Percent Effect” value was -114.3%. For CN(Cc1ccco1)[C@@H]1CN(Cc2ccncc2)C[C@@H]2CCCO[C@@H]21.O=C(O)C(F)(F)F.O=C(O)C(F)(F)F.O=C(O)C(F)(F)F, the “Percent Effect” value was 7.341%. With Cc1c[nH]c(CN(C)C(=O)C(C)(C)NC(=O)c2cccs2)n1 the “Percent Effect” value was -87.6%. c1ccc(CO[C@H]2CO[C@@]3(CCCN(Cc4ccncc4)C3)C2)nc1 was tested, and the “Percent Effect” value was -35.86%. In the case of COc1cc(CNCc2ccc(C(C)O)cc2)cc2c1OCO2 (stereo not drawn), the “Percent Effect” value is reported as 7.669%. C[C@]1(O)CN(CCC(N)=O)CC[C@@H]1Oc1cccc(F)c1 was tested, and the “Percent Effect” value was -45.94%. In the case of CN(C)CCC(Nc1nc(N)nc2c1CCNCC2)c1ccccc1 (stereo not drawn), the “Percent Effect” value is reported as -67.64%. With COc1cccc(CNCc2ccc(F)cc2Cl)c1O the “Percent Effect” value was 78.71%. With COCCN(Cc1sccc1C)C(=O)C1CCN(C(C)C)CC1 the “Percent Effect” value was 57.24%. CCc1cnc(N)nc1N[C@@H](C)c1ncccc1C was tested, and the “Percent Effect” value was 2.334%. CCc1ccc(C(=O)N2CC(C(=O)NC(C)C)C3(CCOCC3)C2)cc1 (stereo not drawn) was tested, and the “Percent Effect” value was -34.39%. In the case of Cl.O=C(C1CC1)N1CCc2ccccc2C12CCNCC2, the “Percent Effect” value is reported as -61.72%. For O=C(COc1cccc2c1CCC2=O)NCc1ccccc1Cl, the “Percent Effect” value was -71.52%. With Cc1nc(C(=O)Nc2cccnc2)c(C(C)C)s1 the “Percent Effect” value was -80.98%. Cn1cccc1C(O)CNC(=O)COc1ccc(Cl)cc1Cl (stereo not drawn) was tested, and the “Percent Effect” value was -33.74%. In the case of CN1Cc2cc(F)ccc2N(CC(C)(C)O)CCC1=O, the “Percent Effect” value is reported as -102.4%. For Cc1ccsc1CN(c1nc(CCN)nc2ccccc12)C1CC1, the “Percent Effect” value was 51.16%. For O=C(CNc1cc(-n2cnnn2)ccc1F)Nc1cc(F)ccc1F, the “Percent Effect” value was 1.352%. For COc1ccc(C(C)NCc2ccc(OC)c(OC)c2OC)cc1F.Cl (stereo not drawn), the “Percent Effect” value was 34.25%. For CCc1cc(C(=O)N2CC[C@@H](c3ccc4ccccc4c3)[C@H](O)C2)[nH]n1, the “Percent Effect” value was 17.14%. With Cc1cc(C)nc(Nc2cccc(C3CCCN(CCO)C3)n2)n1 (stereo not drawn) the “Percent Effect” value was 10.75%. CN(Cc1ccco1)[C@@H]1CN(Cc2cccnc2)[C@@H]2CCCO[C@H]12.O=C(O)C(F)(F)F.O=C(O)C(F)(F)F.O=C(O)C(F)(F)F was tested, and the “Percent Effect” value was -47.89%. In the case of O=C(C1CC1)N1CCC2(CC1)COCCN2Cc1ccc(F)cc1.O=C(O)C(F)(F)F, the “Percent Effect” value is reported as -44.57%. With Cc1ccc(CN2Cc3nnn(C)c3C(COCC(=O)N(C)C)C2)s1.O=C(O)C(F)(F)F (stereo not drawn) the “Percent Effect” value was -90.04%. For CC(C)c1ncc(C(=O)N2CCOCC2CC(=O)c2ccco2)s1 (stereo not drawn), the “Percent Effect” value was -45.87%. In the case of Cn1cccc1C(=O)N1CCn2nnc(COc3cccnc3)c2C1.O=C(O)C(F)(F)F, the “Percent Effect” value is reported as -3.271%. For CC/N=c1\nc(NCC)nc2n1C(O)(Nc1ccc(C)cc1C)CS2 (stereo not drawn), the “Percent Effect” value was -60.63%. With COc1nn(C)c2c1CCCN(C(=O)c1ccc3ccccc3n1)C2.O=C(O)C(F)(F)F the “Percent Effect” value was -93.98%. N#Cc1cc(C#N)c(SCC(=O)Nc2ccc(F)cc2)nc1N was tested, and the “Percent Effect” value was 66.77%. With CO[C@H]1CCN(c2ncccn2)[C@H]1Cc1ccccc1 the “Percent Effect” value was -101.2%. With CN(C)CCOCC1CN(Cc2cccs2)Cc2ccnn2C1.O=C(O)C(F)(F)F.O=C(O)C(F)(F)F.O=C(O)C(F)(F)F (stereo not drawn) the “Percent Effect” value was 62.34%. For Cc1nccn1CCCN1CCC(c2nccn2CC2CCC2)CC1, the “Percent Effect” value was -43.9%. Cn1ccc(CN2CCC(c3ccccc3)CC2)cc1=O was tested, and the “Percent Effect” value was 20.97%. With O=C(NC[C@@H]1CCCO1)c1cccnc1N1CCCC1c1ccccn1 (stereo partly drawn) the “Percent Effect” value was -159.2%. For Cc1noc(C)c1CN1CCO[C@H]2CN(Cc3cnn(C)c3)C[C@H]21.O=C(O)C(F)(F)F.O=C(O)C(F)(F)F, the “Percent Effect” value was 11.54%. For Cc1cc(=O)n(C)cc1NC(=O)Cc1cccc(F)c1, the “Percent Effect” value was -34.19%. Cc1cccc(-c2nc(N)nc3c2CN(C(=O)C2CCCC2)C3C)c1 (stereo not drawn) was tested, and the “Percent Effect” value was 35.57%. In the case of Cc1ncc(CN(C)C2CCCN(c3cccnn3)C2)s1 (stereo not drawn), the “Percent Effect” value is reported as -24.6%. In the case of CCOCC1CN(S(=O)(=O)CC)Cc2cnn(CC3CC3)c21.O=C(O)C(F)(F)F (stereo not drawn), the “Percent Effect” value is reported as -13.24%. COCC(=O)NCC[C@H]1CC(C)(C)Oc2ccccc21 was tested, and the “Percent Effect” value was -148.4%. In the case of CCCn1ncc(-c2ccnc(NC3CCSC3)n2)c1C (stereo not drawn), the “Percent Effect” value is reported as -9.069%. O=C(C1CCCN1Cc1nc(-c2ccco2)no1)N1CCSCC1 (stereo not drawn) was tested, and the “Percent Effect” value was -120.3%. CC(C)(O)CSCCNCc1ccc(Cl)c2cccnc12 was tested, and the “Percent Effect” value was 66.02%. In the case of Cc1cc(C(=O)N2CCc3nc(N4CCOCC4)nc(C)c3C2)c(C)o1.O=CO, the “Percent Effect” value is reported as -46.43%. In the case of NCc1ccnc(Oc2ccccc2)c1, the “Percent Effect” value is reported as -83.78%. For Cc1nc(N(C)C)nc(-c2cccc(-c3ccn(CCCF)n3)c2)c1C, the “Percent Effect” value was -133.9%. With CC(=O)NCCNC(=O)CN1CCCC1c1c(C)nn(C)c1C (stereo not drawn) the “Percent Effect” value was -114%. With Cc1noc([C@H]2CC[C@@H]3[C@@H](CCN3c3ncccn3)O2)n1 the “Percent Effect” value was -94.2%. With CN(C)c1ccc(C(=O)N2CCN(Cc3cscn3)CC2)cc1F the “Percent Effect” value was -147.3%. In the case of COc1cccc(CNC(C)c2ccc(-n3ccnc3)cc2)c1OC.Cl (stereo not drawn), the “Percent Effect” value is reported as 16.61%. In the case of COc1cccc([C@@H]2CCN(Cc3cn(C)c4ccccc34)C[C@H]2O)c1, the “Percent Effect” value is reported as 77.7%. COc1ccc(C)cc1CN1CCN(Cc2nccn2C)CC1 was tested, and the “Percent Effect” value was -87.98%. In the case of C[C@@H]1CN(C(=O)C2CCS(=O)(=O)CC2)C[C@@]1(O)C1CC1, the “Percent Effect” value is reported as -43.61%. For CCC(CO)N(CC=C(C)C)Cc1ccsc1 (stereo not drawn), the “Percent Effect” value was 20.66%. CC(=O)N1CC(C)CN(C(=O)c2cnccn2)c2ccccc21 (stereo not drawn) was tested, and the “Percent Effect” value was -30.69%. In the case of CN(C(=O)Nc1cccnc1)C1CCN(c2ccc(Cl)cc2)CC1, the “Percent Effect” value is reported as 4.443%. With Cn1ccnc1CN1CCCCC1c1nc(-c2ccccc2)no1 (stereo not drawn) the “Percent Effect” value was -149.2%. With NCc1ccc(Oc2cccc(Cl)c2Cl)cc1 the “Percent Effect” value was 19%. In the case of Cn1cc(CNCCNC(=O)Cc2ccccc2)c(-c2cccnc2)n1, the “Percent Effect” value is reported as 7.378%. CC(=O)NCC(=O)N1CCCC(C(=O)c2ccc(C(C)(C)C)cc2)C1 (stereo not drawn) was tested, and the “Percent Effect” value was -127.3%. In the case of Cc1ccc(C(CNCc2cccn2C)N2CCOCC2)s1 (stereo not drawn), the “Percent Effect” value is reported as -42.34%. Cc1nn(C)c(N2CCOCC2)c1CNCc1cccnc1 was tested, and the “Percent Effect” value was -102.1%. With c1cc(-c2cnccn2)cc(-c2ccn(CCN3CCCC3)n2)c1 the “Percent Effect” value was 67.88%. In the case of CCC1CN(CC(=O)NCCN2CCCCC2)c2ccccc2S1 (stereo not drawn), the “Percent Effect” value is reported as 71.16%. FC(F)(F)Oc1cccc(CNC[C@H]2Cn3ccnc3CO2)c1 was tested, and the “Percent Effect” value was -105.1%. For Cc1cccc(NC(=O)C2(n3cnnn3)CCCCC2)n1, the “Percent Effect” value was -65.2%. NCC1Cc2cc(-c3cncc(C(=O)N4CCCCC4)n3)cc(F)c2O1 (stereo not drawn) was tested, and the “Percent Effect” value was 51.14%. Cc1cc(C)cc(OCCN(C)C(=O)NC(C)c2nncn2C)c1 (stereo not drawn) was tested, and the “Percent Effect” value was -106.2%. With COc1ccccc1N1CCC(CNCc2c(C)nn(C)c2OC)C1 (stereo not drawn) the “Percent Effect” value was 51.83%. With CN(Cc1cccs1)c1cc(N2CCCC2CO)ncn1 (stereo not drawn) the “Percent Effect” value was -120.2%. In the case of O=C(NC1CCCCC1)c1cc(Br)cnc1N1CCCCC1, the “Percent Effect” value is reported as -52.51%. O=C(CC1CCc2ccccc21)N1CCC(O)(Cn2ccnc2)CC1 (stereo not drawn) was tested, and the “Percent Effect” value was -24.52%. With Cc1nn(C)c(N2CCOCC2)c1CNC(C)c1ccccn1 (stereo not drawn) the “Percent Effect” value was -39.11%. For FC(F)(F)c1cc(-c2cccs2)nc(N2CCN3CCCC3C2)n1 (stereo not drawn), the “Percent Effect” value was -49.64%. CCc1ocnc1C(=O)N1CCOC(c2nc(C(C)C)n[nH]2)C1 (stereo not drawn) was tested, and the “Percent Effect” value was -32.06%. For FC(F)(F)c1ccc(-c2cc(NC3CCNCC3)nc3[nH]ccc23)nc1, the “Percent Effect” value was -115.3%. In the case of Cc1cc2[nH]c(=O)oc2cc1S(=O)(=O)N1CCC(N2CCCC2=O)CC1, the “Percent Effect” value is reported as -16.02%. With O=C(NCc1ccccc1)NCC(O)c1cccc(F)c1 (stereo not drawn) the “Percent Effect” value was -134.7%. In the case of Cc1cnn(CC2CCCCN2C(=O)c2cccc(C(N)=O)c2)c1 (stereo not drawn), the “Percent Effect” value is reported as -136.1%. For CSCCCN1CCN(c2ccc(Cl)cn2)CC1, the “Percent Effect” value was 28.74%. In the case of Cc1nccn1C1CCCN(C(=O)c2cccc3c2OCO3)C1 (stereo not drawn), the “Percent Effect” value is reported as -58.82%. For Cc1ccccc1N1CC2(CCN(S(=O)(=O)C3CC3)C2)CC1=O (stereo not drawn), the “Percent Effect” value was -190.8%. Cc1csc(C2CCCCN2C(=O)COCc2nc(C)no2)n1 (stereo not drawn) was tested, and the “Percent Effect” value was -74.6%. For NC(=O)c1cnc2n1CCN(C(=O)c1cccc(Cn3cccn3)c1)C2, the “Percent Effect” value was -26.24%. For Cc1nn(CC(C)C)c(N(C)C)c1CNCc1ccc(CO)c(F)c1, the “Percent Effect” value was -6.96%. With CN(C)c1nc(NCc2ccccc2Cn2cccn2)ncc1F the “Percent Effect” value was -30.26%. In the case of CN(Cc1cccc(C#N)c1)Cn1nc(C(C)(C)C)ccc1=O, the “Percent Effect” value is reported as -75.82%. Cc1ccc2c(n1)N(CC(C)C)CCN(S(C)(=O)=O)C2.O=C(O)C(F)(F)F was tested, and the “Percent Effect” value was -91.42%. With CCC(CO)NCc1ccc(-c2ccc(Br)cc2)o1.Cl (stereo not drawn) the “Percent Effect” value was 45.11%.
